Assay outcomes (PubChem BioAssay)
SENP6 block = blocks the human protease SENP6 | actives 1.8% (n = 330,000) | AID 2599 | Recombinant SENP6 catalytic domain, aminoluciferin luminescence | Q9GZR1 | inhibition, % at 10 µM;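 active = inhibition above about 50% at the single tested dose, limit read from the data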;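 note: plate controls were DMSO wells with enzyme for no effect and DMSO wells lacking enzyme for full effect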
Target sequence (Q9GZR1 628-1112 limits assumed): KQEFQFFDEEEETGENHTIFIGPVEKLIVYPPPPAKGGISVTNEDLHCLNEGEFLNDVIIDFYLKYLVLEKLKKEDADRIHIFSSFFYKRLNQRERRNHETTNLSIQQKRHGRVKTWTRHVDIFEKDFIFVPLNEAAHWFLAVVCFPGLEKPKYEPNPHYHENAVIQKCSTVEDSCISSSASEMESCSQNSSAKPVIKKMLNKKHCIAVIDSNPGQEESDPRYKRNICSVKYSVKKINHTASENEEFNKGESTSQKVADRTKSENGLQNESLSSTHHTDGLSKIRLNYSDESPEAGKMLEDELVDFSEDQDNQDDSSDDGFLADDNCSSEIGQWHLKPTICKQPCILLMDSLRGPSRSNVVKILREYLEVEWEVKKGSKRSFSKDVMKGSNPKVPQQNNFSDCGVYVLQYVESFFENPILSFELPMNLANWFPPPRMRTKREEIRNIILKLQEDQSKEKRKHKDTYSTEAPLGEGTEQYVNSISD
SENP7 inh = SENP7 protease inhibition; Q9BQF6; recombinant SENP7, Z-RLRGG-aminoluciferin luminescence, 40 min; inhibition, % at 5 µM; actives 1.5% (n = 330,000);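 active = inhibition above about 50% at the single test dose, limit read from the data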;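 note: plate controls were DMSO with enzyme for no effect and no enzyme buffer wells for full effect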
SENP8 block-1 = inhibitors of human SENP8 protease; purified SENP8, Z-RLRGG-aminoluciferin cleavage, luminescence; inhibition, % at 10 µM; actives 1.2% (n = 330,000); AID 2540; in the data active = inhibition above about 50%
EBI2 antag = EBI2 (human) antagonism; EBI2 beta-arrestin recruitment, luminescence, 7a,25-OHC stimulated; inhibition, % at 5 µM; actives 0.81% (n = 360,000); AID 651636; in the data active = inhibition above about 38%;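 note: enzyme fragment complementation signal reports receptor beta-arrestin coupling in cells; 0% = agonist plus DMSO wells and 100% = wells without agonist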
AHR act = human AHR activation; P35869; AHR-responsive luciferase reporter cells, luminescence; activation, % at 5 µM; actives 2.5% (n = 320,000); AID 2796; in the data active = activation above about 47%;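 note: 0% = vehicle wells and 100% = reference agonist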
SENP8 block-2 = blocks human SENP8 cleavage of Nedd8 substrate | AID 602440 | inhibition, % at 20 µM | recombinant SENP8, Nedd8 substrate fluorescence | actives 0.64% (n = 360,000); in the data active = inhibition mostly above about 40%, no sharp cut-off; inactive = mostly below about 27%
EBI2 antag conf = EBI2 (human) antagonism, single concentration confirmation | EBI2 beta-arrestin luminescence, 7a,25-OHC antagonism | shares compounds with EBI2 antag | actives 29% (n = 2,400) | inhibition, % at 5 µM;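 active = inhibition of at least 50%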
EBI2 agonist = EBI2 agonism counter-screen; activation, % at 5 µM; EBI2-expressing cells, agonist mode, luminescence, 60 min; 0% vehicle, 100% 7α,25-dihydroxycholesterol control; AID 652000; 2,400 tested, under 10 active; shares compounds with EBI2 antag;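 active = activation of at least 50%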
bGal counter = inhibits E. coli beta-galactosidase, counter-screen for EBI2 antagonists. shares compounds with EBI2 antag. purified beta-galactosidase, luminescent Galacton Star, 15 min. inhibition, % at 5 µM. actives 1% (n = 2,400);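 active = replicate-average signal at least 3 plate SD below neutral wells, shown as high inhibition, flagging enzyme-inhibiting false positives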;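 note: 0% = DMSO wells with enzyme and 100% = wells lacking enzyme; higher means stronger loss of beta-gal luminescence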
* marks the source's active call; other numbers are inactive results; i = inactive; · = no result shown. A selection: hits, their analogues and other compounds. The true share with any hit is near 5%.

SMILES	SENP6 block	SENP7 inh	SENP8 block-1	EBI2 antag	AHR act	SENP8 block-2	EBI2 antag conf	EBI2 agonist	bGal counter
CC1CCCCC1NC(=O)CCC(=O)N1CCOc2ccc(Cl)cc21 (stereo unspecified)	1	8	-3	2	2	10	·	·	·
O=C(c1cc(=O)c2cc(Cl)ccc2o1)N1CCN(Cc2ccccc2)CC1	-8	-6	1	93*	3	11	92*	0	4
O=C(c1ccc(Cl)cc1)c1c[nH]c(C(=O)C(Cl)(Cl)Cl)c1	6	-5	-10	42*	1	10	47	3	0
C=CCN(C(=O)CCC(=O)Nc1cc(C)on1)C(C(=O)NC(C)(C)CC)c1cccc(OC)c1OC (stereo unspecified)	-14	-3	-9	5	3	12	·	·	·
CSCCC(c1nc2ccccc2[nH]1)n1c(/C=C/c2ccc(F)c(F)c2)nc2ccccc21 (stereo unspecified)	·	·	·	26	·	-382	·	·	·
CC(C)C[C@H]1CNC(=S)N1C[C@H]1CCCN1C[C@H](CC(C)C)N1C[C@H](Cc2ccc(O)cc2)N(CC2CCCCCC2)C1=S	·	·	·	60*	·	6	25	-1	-14
COc1ccc(-c2cc(-c3nnc(COC(=O)c4ccc(O)cc4)o3)c3ccccc3n2)cc1OC	1	1	3	46*	18	-396	8	4	5
CC1(C)Cc2cccc(OCC(=O)Nc3cccnc3Cl)c2O1	-20	2	0	-12	0	12	·	·	·
COc1cc(OC)c(NC(=O)c2cccc(F)c2)cc1Cl	5	-7	-7	4	30	9	·	·	·
CC(=O)Nc1cccc(NC(=O)CSc2nnc(NC(=O)c3ccco3)s2)c1	-5	-6	-10	-11	0	-29	·	·	·
Clc1c(CSc2nc3ccccc3o2)nc2sccn12	42	22	26	-20	16	11	·	·	·
CCCNC(=S)Nc1c(C)n(C)n(-c2ccccc2)c1=O	3	6	-4	-7	4	4	·	·	·
Cc1ccc(S(=O)(=O)c2c(N)n(/N=C/c3ccco3)c3nc4ccccc4nc23)cc1	4	11	4	41*	-10	-286	55*	2	2
Cn1c(=O)cc(Nc2ccccc2)c2c(=O)n(-c3ccccc3)c(=O)n(-c3ccccc3)c21	-15	-1	1	14	-1	21	·	·	·
COc1ccc(/C=N/NC(=O)c2nc(-c3ccccc3)n(-c3ccccc3)n2)cc1	6	4	7	3	8	4	·	·	·
COCc1cc(C)nc(OCC(=O)N/N=C/c2ccc(O)cc2)c1C#N	-16	11	-2	63*	7	21	41	2	6
O=C1/C(=C/c2ccc(S(=O)(=O)O)cc2S(=O)(=O)O)CCc2ccccc21	·	·	·	-9	·	3	·	·	·
CC1(C)CC2(OC2c2ccccc2[N+](=O)[O-])C(=O)c2ccccc21 (stereo unspecified)	·	·	·	-2	·	8	·	·	·
O=C(Cc1ccc(F)cc1)Nc1nnc(SCC(=O)NC2CCCC2)s1	-6	-11	-10	-11	0	18	·	·	·
CCOC(=O)N1CCN(S(=O)(=O)c2ccc(C(=O)NNc3nc4c(C)cccc4s3)cc2)CC1	1	4	-1	-9	20	-13	·	·	·
O=C1C=C(c2ccc3[nH]ccc3c2)C[C@@H](c2ccc(F)cc2)C1	16	2	3	52*	-7	-6	62*	0	11
CS(=O)(=O)N(CC(=O)NCCSc1ccc(Cl)cc1)c1ccc2c(c1)OCO2	-25	-9	-10	87*	7	13	63*	0	3
Cc1cc(=O)[nH]c(NNC(=O)c2ccc(Cl)cc2)n1	·	·	·	0	·	22	·	·	·
CCOc1ccc(C(=O)N2CCC(C(=O)c3ccc4c(c3)OCCO4)CC2)cc1	0	-2	-1	81*	0	-4	56*	1	1
Cc1cccc(N(C)c2ncnc3onc(-c4ccc(F)cc4)c23)c1C	-11	-3	3	63*	-3	4	27	-2	-7
SMILES	SENP6 block	SENP7 inh	SENP8 block-1	EBI2 antag	AHR act	SENP8 block-2	EBI2 antag conf	EBI2 agonist	bGal counter
O=C1c2cnc3nc(SCc4cccc(Cl)c4)nn3c2CC2c3ccccc3CCN12 (stereo unspecified)	7	14	3	42*	-4	-268	24	-4	-7
COc1ccc(C(=O)Nc2ccc(NS(=O)(=O)c3ccccc3)cc2)cc1OC	8	1	4	1	4	30	·	·	·
CCN(CC(=O)NCc1ccc(F)cc1)C(=O)/C=C/c1ccc(OC)cc1	-9	-2	12	62*	1	5	57*	0	8
CC(=O)c1ccc(NC(=O)C2CCCNC2=O)cc1 (stereo unspecified)	-12	0	-2	55*	-5	27	8	1	7
CCOC(=O)NC(=O)/C(C#N)=N/Nc1ccc(F)cc1	-2	-1	-3	78*	1	4	11	1	-14
CCN(C(=O)c1cc2cc3ccc(C)cc3nc2o1)c1ccc(OC)cc1	1	1	0	42*	-9	-110	51*	1	4
Cc1ccc(C(=O)C2CCN(C(=O)c3ccc(C)cc3)CC2)cc1	-5	-10	1	57*	-3	13	32	0	-14
CC(=O)ONC(=Nc1ccccc1)c1nonc1N	-30	2	-4	-12	1	5	·	·	·
Cc1ccc(S(=O)(=O)Nc2ccc(-n3cnnn3)cc2)c(C)c1	2	-5	6	-3	1	-2	·	·	·
CCOc1ccc(N2CC(C(=O)Nc3ccc(S(=O)(=O)N4CCCCC4)cc3)CC2=O)cc1 (stereo unspecified)	-9	-4	-3	79*	-2	-5	63*	-1	-21
Cc1ccc(NC(=S)Nc2ccccn2)cc1C	-13	-15	1	6	32	16	·	·	·
Cc1ccc(N(C(=O)c2snc(C(N)=O)c2N)C(C(=O)NC2CCCC2)c2ccc(C)o2)cc1 (stereo unspecified)	-5	-14	3	68*	7	-318	70*	-2	-21
CCOC(=O)N1CCN(C(=O)c2cc3cc(Cl)ccc3[nH]2)CC1	-8	4	2	93*	·	1	73*	1	4
COc1ccc(/C=C/C(=O)N2CCN(S(=O)(=O)/C=C/c3ccccc3)CC2)cc1OC	-16	-8	-4	89*	-2	-133	73*	0	-20
CCOc1ccc(S(=O)(=O)N2CCN(S(=O)(=O)c3ccc(C(C)=O)cc3)CC2)cc1	-9	0	12	8	1	3	·	·	·
CCCc1cc(C(=O)N2CCN(c3ccccc3C)CC2)cs1	-1	-4	-8	63*	1	11	44	0	4
